Reference: the supplement of paper PMC10981050
Where “and” joins values, the source holds several entries; their conditions need not be identical. Equal entries are not always repeated. Structures can show the parent of a compound that is named as a salt.

How the values were obtained:
Assay in all cases: cell viability relative to vehicle control; higher = less cytotoxic
Details in all cases: 10 µM
K562 = system: K562
In short: (§1)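 Screening covered the Selleck bioactive, kinase and epigenetic probe libraries, less identity-inconsistent compounds, on CRISPR-edited mutant clones and isogenic wild-type clones of four leukaemia lines. Cells, at 2000 per well in 50 µL medium, received a single 10 µM acoustically dispensed dose. After 48 h the supernatant was removed and CellTiter-Glo luminescence was read. Viability was analysed in Genedata Screener as percent of the on-plate vehicle control.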

MARIMO = system: MARIMO
In short: as §1

MOLM14 = system: MOLM14
In short: as §1

OCI-AML2 = system: OCI-AML2
In short: as §1

Compound | cell viability (K562; SRSF2 genotype: SRSF2 P95H/wt) | cell viability (K562; SRSF2 genotype: SRSF2 wt/wt) [%] | cell viability (MARIMO; SRSF2 genotype: SRSF2 P95H/wt) [%] | cell viability (MARIMO; SRSF2 genotype: SRSF2 wt/wt) [%] | cell viability (MOLM14; SRSF2 genotype: SRSF2 P95H/wt) [%] | cell viability (MOLM14; SRSF2 genotype: SRSF2 wt/wt) [%] | cell viability (OCI-AML2; SRSF2 genotype: P95H/wt) [%] | cell viability (OCI-AML2; SRSF2 genotype: wt/wt) [%]
Cc1cnc(C(=O)O)c[n+]1[O-] [Acipimox] | 99.3% and 96.5% | 97.6 | 96.7 | 100 | 98.8 | 101 | 105 | 104
CC(C)(O)C1CCC(C)(C2C(O)CC3(C)C4CC(OC5OC(CO)C(O)C(O)C5O)C5C(C)(C)C(OC6OCC(O)C(O)C6O)CCC56CC46CCC23C)O1 (centres undefined) [Astragaloside A] | 104% and 103% | 99.1 | 109 | 111 | 106 | 107 | 97.2 | 103
C[C@@H](O[C@H]1OCCN(Cc2n[nH]c(=O)[nH]2)[C@H]1c1ccc(F)cc1)c1cc(C(F)(F)F)cc(C(F)(F)F)c1 [Aprepitant (MK-0869)] | 52.7% and 46% | 56.8 | 73 | 56.1 | 56.2 | 64.3 | 45.8 | 56.8
CCC[S+]([O-])c1ccc2[nH]c(NC(=O)OC)nc2c1 (centres undefined) [Albendazole Oxide (Ricobendazole)] | 88.8% and 83.5% | 80.6 | 85.7 | 88 | 88.2 | 95.4 | 87.8 | 95.5
COc1c(C)c2c(c(O)c1C/C=C(\C)CCC(=O)OCCN1CCOCC1)C(=O)OC2 [Mycophenolate mofetil (CellCept)] | 50.6% and 48.7% | 45.1 | 45.4 | 43.6 | 9.99 | 2.92 | 13.5 | 12.2
CC(C)=CCC[C@](C)(O[C@@H]1O[C@H](CO)[C@@H](O)[C@H](O)[C@H]1O)[C@H]1CC[C@]2(C)[C@@H]1[C@H](O)C[C@@H]1[C@@]3(C)CC[C@H](O)C(C)(C)[C@@H]3[C@@H](O[C@@H]3O[C@H](CO)[C@@H](O)[C@H](O)[C@H]3O)C[C@]12C [Ginsenoside Rg1] | 95.2% and 91.8% | 101 | 96.7 | 94.4 | 97.5 | 98.4 | 99.5 | 104
NC(=O)N1CCC(CC(=O)N2CCC([C@H]3c4ncc(Br)cc4CCc4cc(Cl)cc(Br)c43)CC2)CC1 | 49.1% and 62.3% | 52.4 | 44.8 | 45.7 | 37.4 | 35.7 | 38 | 32
CN(C)c1ccc2nc3c(C(=O)O)cc(=O)c(O)c-3oc2c1 [Gallocyanine] | 84.7% and 76.8% | 77.7 | 82.6 | 87.4 | 85.3 | 86.2 | 84 | 78.8
Cc1ccc(C(C)C)cc2c(C)ccc1-2 [Guaiazulene] | 97.5% and 99% | 110 | 102 | 101 | 93.5 | 105 | 107 | 93.4
COc1cc(/C=C/C(=O)N2CCN(CC(=O)N3CCCC3)CC2)cc(OC)c1OC [Cinepazide maleate] | 102% and 105% | 99.2 | 99.5 | 106 | 106 | 105 | 106 | 108
COc1cc(C(=O)N(CCCc2ccccc2)Cc2ccc(CC(=O)O)cc2)cc(OC)c1C | 95.6% and 98% | 99.5 | 105 | 109 | 101 | 99.4 | 101 | 100
CC[C@H](c1ccc(O)cc1)[C@@H](CC)c1ccc(O)cc1 [Hexestrol (Bibenzyl)] | 96.8% and 102% | 96.9 | 94.6 | 101 | 99.7 | 103 | 100 | 91.9
CCN(CC)CCNC(=O)c1c(C)[nH]c(/C=C2\C(=O)Nc3ccc(-c4csc(-c5ccccc5)n4)cc32)c1C [Amcasertib (BBI503)] | 0.84% and 1.26% | 0.76 | 66.4 | 43.4 | 4.21 | 8.87 | 4.03 | 26
Nc1ccccc1NC(=O)c1ccc(CNC(=O)OCc2cccnc2)cc1 [Entinostat (MS-275, SNDX-275)] | 9.53% and 33.8% | 26.6 | 22.1 | 25.4 | 1.22 | 1.1 | 0.59 | 4.33
CC(=O)Nc1nc2c(Oc3cc(-c4ccc(C(F)(F)F)cc4)ncn3)cccc2s1 | 99.6% and 93% | 88 | 93.3 | 103 | 95.9 | 97.7 | 90.6 | 88.9
Cn1cc(-c2ccc3nnc(Sc4ccc5ncccc5c4)n3n2)cn1 | 92% and 94.2% | 96.6 | 90 | 101 | 98 | 99 | 98 | 94.3
Cc1cc(NC(=O)c2cccc(NC(=O)/C=C/CN(C)C)c2)ccc1Nc1nccc(-c2cccnc2)n1 | 59.8% and 60.8% | 65.5 | 53.1 | 50.7 | 6.36 | 6.17 | 17.2 | 26.6
O=C1c2c(O)cc(O)cc2OC(c2ccc(O)c(O)c2)C1O (centres undefined) [Taxifolin (Dihydroquercetin)] | 97.9% and 94.4% | 91.6 | 91.9 | 96.5 | 100 | 101 | 93.5 | 96
CCCCCCCCCCCCCC(=O)OCC(COC(=O)CCCCCCCCCCCCC)OC(=O)CCCCCCCCCCCCC [Tritetradecanoin] | 107% and 104% | 103 | 100 | 107 | 101 | 102 | 102 | 107

Compound | cell viability (K562; SRSF2 genotype: SRSF2 P95H/wt) | cell viability (K562; SRSF2 genotype: SRSF2 wt/wt) [%] | cell viability (MARIMO; SRSF2 genotype: SRSF2 P95H/wt) [%] | cell viability (MARIMO; SRSF2 genotype: SRSF2 wt/wt) [%] | cell viability (MOLM14; SRSF2 genotype: SRSF2 P95H/wt) [%] | cell viability (MOLM14; SRSF2 genotype: SRSF2 wt/wt) [%] | cell viability (OCI-AML2; SRSF2 genotype: P95H/wt) [%] | cell viability (OCI-AML2; SRSF2 genotype: wt/wt) [%]
OC[C@H]1O[C@H](OC[C@H]2O[C@H](O[C@]3(CO)O[C@H](CO)[C@@H](O)[C@@H]3O)[C@H](O)[C@@H](O)[C@@H]2O)[C@H](O)[C@@H](O)[C@H]1O [D-(+)-Raffinose pentahydrate] | 114% and 103% | 118 | 104 | 103 | 112 | 113 | 104 | 103
C[C@H]1CO[C@@H]2Cn3cc(C(=O)NCc4ccc(F)cc4F)c(=O)c(O)c3C(=O)N12 | 84.6% and 81.9% | 71.5 | 90.2 | 95.4 | 92.8 | 88.8 | 83.9 | 86.6
CCCCCCNC(=O)Nc1ccc(S(=O)(=O)Nc2ccc(CCNC[C@H](O)COc3ccc(O)cc3)cc2)cc1 | 72.8% and 83.3% | 82.8 | 89.2 | 91.4 | 75.5 | 75.4 | 74.2 | 71
CC(C)OC(=O)CCC/C=C\C[C@@H]1[C@@H](/C=C/[C@@H](O)COc2cccc(C(F)(F)F)c2)[C@H](O)C[C@@H]1O [Travoprost] | 67.1% and 66.4% | 65 | 57.9 | 40.1 | 79.1 | 94.4 | 23.5 | 37.8
Cc1nc(C(=O)NCC(=O)O)c(O)c2ccc(Oc3ccccc3)cc12 [Roxadustat (FG-4592)] | 89.4% and 79.4% | 85.7 | 79.1 | 82.7 | 88.5 | 84.3 | 83.9 | 87.5
CC(C)=CCCC(C)(OC1OC(COC2OCC(O)C(O)C2O)C(O)C(O)C1O)C1CCC2(C)C1C(O)CC1C3(C)CCC(OC4OC(CO)C(O)C(O)C4O)C(C)(C)C3CCC12C (centres undefined) [Gynostemma Extract] | 100% and 107% | 102 | 108 | 111 | 101 | 102 | 110 | 98
Nc1nc2cc(-c3ccc4ncc(C(=O)N5CCOCC5)n4c3)ccc2o1 [Serabelisib (INK-1117,MLN-1117,TAK-117)] | 92.2% and 98.4% | 84.2 | 64.5 | 72.4 | 57.7 | 65.2 | 53 | 65.4
Nc1ccn([C@@H]2O[C@H](CO)[C@@H](O)[C@H]2O)c(=O)n1 [Cytidine] | 101% and 86.3% | 84.4 | 82.5 | 89.9 | 81 | 89.2 | 82.5 | 86.6
O=C(O)C(Cc1c[nH]c2ccccc12)N1C(=O)c2ccccc2C1=O (centres undefined) | 104% and 96.9% | 103 | 96.8 | 104 | 99.2 | 99.3 | 93.2 | 98.5
CCCNC(C)C(=O)Nc1ccccc1C (centres undefined) [Prilocaine] | 87.8% and 85.9% | 86.8 | 79.4 | 90.5 | 93.3 | 85.6 | 89.1 | 90.7
CCCCCC(O)C=CC1C(O)CC(=O)C1CCCCCCC(=O)O (centres undefined) [Alprostadil(Caverject)] | 69.3% and 64.4% | 84.2 | 82.4 | 73.2 | 50.1 | 22.4 | 80.3 | 62.1
CC(C)(Sc1cc(C(C)(C)C)c(O)c(C(C)(C)C)c1)Sc1cc(C(C)(C)C)c(O)c(C(C)(C)C)c1 [Probucol] | 98.5% and 99.2% | 102 | 99.7 | 105 | 102 | 105 | 105 | 103
NC(=O)c1cnc(NCCc2ccc(O)c(Cl)c2)nc1NCc1ccccc1 | 34.2% and 38.5% | 33.3 | 8.49 | 5.28 | 5.95 | 1.62 | 8.8 | 13.2
C=C(C)[C@@H]1CC[C@]2(C)CC[C@]3(C)[C@H](CC[C@@H]4[C@@]5(C)CC[C@H](O)C(C)(C)[C@@H]5CC[C@]43C)[C@@H]12 [Lupeol] | 106% | 113 | 109 | 108 | 105 | 109 | 108 | 108
C[C@H]1COC2=C1C(=O)C(=O)c1c2ccc2c1CCCC2(C)C [Cryptotanshinone] | 32.1% and 18.5% | 47.8 | 60.3 | 76.1 | 58.6 | 69.2 | 42.7 | 46.5
Cc1nc(C)c(C)nc1C [Ligustrazine hydrochloride] | 97.2% and 97.7% | 91.8 | 89.8 | 102 | 95.8 | 98.7 | 87.8 | 107
COc1ccc(C(=O)CC2(O)C(=O)Nc3c(Cl)ccc(Cl)c32)cc1 (centres undefined) | 16.2% and 28.8% | 27.4 | 7.08 | 8.57 | 6.9 | 2.04 | 4.82 | 10.3
CCC(=O)N1CCN(c2ccc(-n3c(=O)ccc4cnc5ccc(-c6cnc7ccccc7c6)cc5c43)cc2C(F)(F)F)CC1 [Torin 1] | 46.8% and 45.3% | 46.4 | 64.6 | 61.4 | 39.8 | 36.2 | 41.5 | 39.9
CCS(=O)(=O)c1cccc(-c2cc(C(=O)NC3CCN(C)CC3)c(C)c3[nH]c4ncc(C)cc4c23)c1 | 29% and 32.2% | 21.9 | 11.9 | 7.33 | 2.91 | 2.2 | 4.55 | 11.1
